High-throughput results as filed in PubChem.
The list is not random: actives were taken first. Their share in the collection is about 28%.
DAT uptake mod: human DAT dopamine uptake with cocaine, either direction; actives 1.3% (n = 110,000); Q01959; LLC-PK1 hDAT cells, [14C]-dopamine uptake with cocaine IC80; actives deviate in either direction; B-score at 10 µM;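 active = Z score or B-score, a plate-position-corrected score, falls beyond the plate's 99.7% confidence bounds, in either direction; inactive = both scores lie inside the 99.7% bounds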;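 also: scored against the spread of the other compound wells on the same plate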
CYP2C9 inhib: human CYP2C9 inhibition; AID 777; inhibition, % at 5 µM; actives 20% (n = 96,000); P11712; CYP2C9 Supersomes, luciferin-H conversion, luminescence;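 active = blocking of liver enzyme CYP2C9 beyond about 50% at 5 µM, limit read from the data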
CYP2C9 activ: activators of human CYP2C9 | P11712 | recombinant CYP2C9, luciferin-H conversion, luminescence; hits give high values; factor 1 = untreated enzyme, 0 = blocked | activation factor at 5 µM | actives 1.4% (n = 96,000) | AID 1024;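 active = activation factor of 2 or more for CYP2C9 at a 5 µM dose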;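 also: 0 = sulfaphenazole-blocked wells and 1 = vehicle-only wells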
CYP2C19 inhib: inhibitors of human CYP2C19; CYP2C19 Supersomes, luciferin-H EGE luminescence, 30 min; actives 21% (n = 96,000); inhibition, % at 5 µM;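 active = CYP2C19 inhibition above a set limit at 5 µM in the primary screen, cut at about 50% in these data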;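 also: plate controls were negative control wells for no effect and 2.5 mM tranylcypromine positive control for full effect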
D1 allo mod: allosteric modulators of human D1 dopamine receptor | P21728 | actives 5.9% (n = 58,000) | HEK293 D1, CRE-luciferase, dopamine EC30 potentiation; actives deviate in either direction | B-score at 10 µM;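 active = luminescence count or its row- and column-corrected plate score outside the 99.7% band of the plate's sample wells, on either side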
Target sequence (P21728 whole entry, looked up): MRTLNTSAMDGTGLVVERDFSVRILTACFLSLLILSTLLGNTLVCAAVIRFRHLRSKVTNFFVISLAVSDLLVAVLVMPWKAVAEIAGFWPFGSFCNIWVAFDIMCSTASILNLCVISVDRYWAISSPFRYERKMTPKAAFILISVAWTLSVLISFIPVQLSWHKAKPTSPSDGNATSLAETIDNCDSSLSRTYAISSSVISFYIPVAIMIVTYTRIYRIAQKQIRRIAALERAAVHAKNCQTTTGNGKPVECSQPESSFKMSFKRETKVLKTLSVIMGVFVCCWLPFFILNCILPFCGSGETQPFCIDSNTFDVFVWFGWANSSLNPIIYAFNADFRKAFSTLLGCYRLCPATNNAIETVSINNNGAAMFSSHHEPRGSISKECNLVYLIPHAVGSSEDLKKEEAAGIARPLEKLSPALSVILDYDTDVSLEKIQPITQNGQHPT
CYP2C19 activ: increases human CYP2C19 enzyme activity; P33261; recombinant CYP2C19, luciferin-H EGE luminescence; hits give high values; 0 = fully inhibited enzyme, 1 = untreated enzyme; activation factor at 5 µM; 96,000 tested, under 10 active; AID 1025;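 active = activation factor of at least 2 at 5 µM in the primary screen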;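 also: 0 = wells with 2.5 mM tranylcypromine and 1 = vehicle-only wells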
D1 PAM confirm: D1 receptor (human) allosteric modulation, confirmed. shares compounds with D1 allo mod. luminescence at 10 µM. HEK293 D1 CRE-luciferase, dopamine EC30 potentiation; hits give high values. actives 88% (n = 2,200);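 active = luminescence in either of two replicates above the same-plate mean plus 3 SD of the low-dose dopamine control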
D1 no dopamine: secondary test of D1 modulators: activity without dopamine; shares compounds with D1 allo mod; HEK293 D1 CRE-luciferase, luminescence, no dopamine; hits give high values; luminescence at 10 µM; actives 0.8% (n = 1,900); AID 646; in the data active = luminescence above about 3900
Isoprot counter: isoproterenol response counter-screen activity for D1 modulators; calls only at 10 µM; AID 647; actives 63% (n = 2,200); shares compounds with D1 allo mod; HEK293 D1 CRE-luciferase, isoproterenol EC30 counter-screen;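 active = luminescence in either replicate above plate mean of wells with a partly effective reference agonist dose plus 3 SD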;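 also: isoproterenol raises cAMP through native beta-adrenoceptor Gs so signal bypasses D1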
Active calls of the source: *; i = inactive; nt = no result given; + = active, no number.

SMILES	DAT uptake mod	CYP2C9 inhib	CYP2C9 activ	CYP2C19 inhib	D1 allo mod	CYP2C19 activ	D1 PAM confirm	D1 no dopamine	Isoprot counter
Cc1sc2nc(CN3CCN(S(=O)(=O)c4cccc5nonc45)CC3)[nH]c(=O)c2c1C	1.4	1	1	-6	3.6*	1.1	8576*	1552	i
Cc1cc(C)n(-c2nc3ccccc3c3nc(C)nn23)n1	0.15	7	0.9	-6	9.6*	1.1	13408*	nt	+
O=C(NCc1ccco1)c1cccnc1-c1nc2ccccc2s1	nt	41	0.6	33	5.9*	0.7	11260*	1740	+
CCOC(=O)c1c(C)oc2c1c(C=NCc1ccccn1)c(O)c1ccccc12	-0.03	86*	0.1	64*	4.2*	0.4	12568*	1616	i
O=C(NCc1ccncc1)c1cccc(F)c1	-0.043	18	0.8	18	0.52	0.8	nt	nt	nt
Cc1ccc(Cn2c(SCC(C)C)nc3c2c(=O)[nH]c(=O)n3C)cc1	-0.13	24	0.8	14	7*	0.9	15640*	1512	+
CC(=O)NC12CC3CC(C1)CC(C(=O)OCC(=O)Nc1ncc(Cl)cc1Cl)(C3)C2	-0.9	nt	nt	nt	0.028	nt	nt	nt	nt
COC(=O)c1ccc(COc2nc(C)cc(C)c2C#N)o1	-0.2	24	0.8	70*	3.6*	0.3	11580*	1524	i
CCNc1nc(C)cc(COC)c1C#N	-0.87	22	0.8	12	4.7*	0.9	10012*	nt	+
CN(C)c1ccc(-c2nn3c(-c4cccnc4)nnc3s2)cc1	0.38	10	0.9	38	-0.018	0.6	nt	nt	nt
COc1ccc(O)c(CN2CCN(C/C=C/c3ccccc3)CC2)c1	0.7	1	1	-5	nt	1	nt	nt	nt
COc1ccccc1C1=Nn2c(nnc2C2CCCCC2)SC1	0.75	33	0.7	39	11*	0.6	20508*	1724	+
CCCNS(=O)(=O)c1ccc(NC(=O)Cc2cccs2)cc1	0.17	nt	nt	nt	nt	nt	nt	nt	nt
N#Cc1c(N2CCN(C(=O)c3ccco3)CC2)nc(-c2ccccc2)c2c1CCCC2	0.38	86*	0.1	88*	2.8*	0.1	13716*	1492	+
O=C(CSc1nc2ccccc2c(=O)[nH]1)N1CCN(S(=O)(=O)c2ccccc2)CC1	-0.7	22	0.8	16	nt	0.8	nt	nt	nt
COc1cc(CCC(=O)OCn2nnc3ccccc3c2=O)cc(OC)c1OC	0.24	1	1	-5	0.14	1	nt	nt	nt
Cc1cc(C)nc(-n2nc(C)cc2NC(=O)CN2CCC(C)CC2)n1	1.9	31	0.7	3	5.3*	1	16268*	1592	+
Nc1nc(-c2ccco2)nc(N2CCCCC2)n1	-0.55	-17	1.2	-11	10*	1.1	14860*	nt	+
CSc1ccc(-c2nc(CSCC(=O)N3CCOCC3)c(C)o2)cc1	-0.41	8	0.9	9	26*	0.9	5664	1536	i
CCC(C)N(NC(C)=O)c1nc(Cl)nc(NC(C)(C)C)n1 (stereo unspecified)	-0.03	20	0.8	7	nt	0.9	nt	nt	nt
NC1=NC[C@H](Cc2ccccc2)N1CCc1cccc(F)c1	0.6	nt	nt	nt	nt	nt	nt	nt	nt
O=C(O)CSc1nc2ccc(Cl)cc2[nH]1	0.26	2	1	-19	-0.26	1.2	nt	nt	nt
